From the OligoGym collection

Each sequence was assayed against SCGB3A1 (assay: pooled miR-30 sensor sort-seq; sequence = guide strand). Conditions: shRNA.

Compared with ACTAAGAAAGCAGCAGCGGAGC, TCCAGCGCAGCGACAGGCTGGG is higher in sensor-assay potency score (higher = more potent): -1.78 for the first, -1.47 for the second.

Going from TAAGAAAGCAGCAGCGGAGCTG to TATGAGGTGGTTCACGGGGATG, the sensor-assay potency score (higher = more potent) falls from -0.766 to -2.01.

Compared with TTCACGGGGATGCCCAGGCTGC, AAGAAAGCAGCAGCGGAGCTGC is higher in sensor-assay potency score (higher = more potent): -1.89 for the first, -0.859 for the second.

Compared with AAAGCAGCAGCGGAGCTGCAGG, TCAGCCACACACTTCTGGGAGC is higher in sensor-assay potency score (higher = more potent): -1.3 for the first, -1.19 for the second.

Compared with CAGCTCAGCCACACACTTCTGG, TCTATGAGGTGGTTCACGGGGA is higher in sensor-assay potency score (higher = more potent): -1.81 for the first, -0.221 for the second.

Going from CTCAGCAGGAGCTTCAGCGGGT to AGCTCAGCCACACACTTCTGGG, the sensor-assay potency score (higher = more potent) falls from -1.59 to -1.63.

These sequences were tested against SCN10A in the same assay as above. Conditions: shRNA.

Compared with TTGGTCATCAGTCTCCACCATC, TATTCCAGAATCTTCGCTGTGA is higher in sensor-assay potency score (higher = more potent): -1.09 for the first, 0.727 for the second.

First: TATGATACTGACAACACTCATT
Second: TTGCTTCTCTATCTCCACCAGT
The sensor-assay potency score (higher = more potent) of the first is lower: -0.905 for the first, -0.403 for the second.

Compared with TAATGCTCTAAGAACTCTGAAT, TTGAGCTTCACCCACATGGGGC is higher in sensor-assay potency score (higher = more potent): -0.877 for the first, -0.622 for the second.

Compared with TTAACCAAAATAGTGACCGTAA, TTCAGCACCATAAATGTCCGGT is higher in sensor-assay potency score (higher = more potent): 0.123 for the first, 0.128 for the second.

Compared with TAGTGCTGCTAGCACCTCCTGC, TTAGACAAAATCCTCTTGCCAG is higher in sensor-assay potency score (higher = more potent): -0.978 for the first, -0.449 for the second.

Compared with TTGACTTTCACATTGACCCAGA, TTGTCCTGCATCGAATGCCGAG is lower in sensor-assay potency score (higher = more potent): 0.154 for the first, -1.18 for the second.

The sequences below were run against SCN2B in the same assay as above. Conditions: shRNA.

Compared with TTGCAAAAGAAACTCAGTCTGC, TAAACTGGAAATAACTGTGAAG is lower in sensor-assay potency score (higher = more potent): -0.173 for the first, -0.894 for the second.

Compared with TATATCTATACCTAGAGAGAGA, TTTTTTTCTCCTCACACACTTG is higher in sensor-assay potency score (higher = more potent): -1.18 for the first, -1.04 for the second.

First: TTGATTGGCAGTTAGGTACTGA
Second: TTCCCTGAGAACTCCACGCGGT
The sensor-assay potency score (higher = more potent) of the first is higher: 0.514 for the first, -0.473 for the second.

First: TTGCACTCCTGGTAAGTCCAGT
Second: TATAGCACACACAACCAAGAAA
The sensor-assay potency score (higher = more potent) of the first is higher: 0.119 for the first, -1.12 for the second.

Going from TTGTCTGTCTGCTTAACCTGAC to ATTGTCTGTCTGCTTAACCTGA, the sensor-assay potency score (higher = more potent) falls from -0.0966 to -0.931.

Compared with TTGTGGTTCACTGTGTAGCAGG, TTAATTAGGAGGAAGAGACAGA is higher in sensor-assay potency score (higher = more potent): -0.841 for the first, -0.125 for the second.

What follows are sequences tested against SCN4A in the same assay as above. Conditions: shRNA.

Compared with TTTGAACTTCTCAAGCATCTGC, TTGATGAGCATGTTCAGCGTTG is lower in sensor-assay potency score (higher = more potent): 1.21 for the first, -0.377 for the second.

In the case of TTGTACAGGATGTCCACCTTGA, the sensor-assay potency score (higher = more potent) is reported as 0.539.
